Screen size: about 330,000 compounds; about 7,300 (2.2%) were called active. The full list was thinned out, with actives kept by preference. Unmarked numbers belong to inactive results.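 Rule for the calls: active = inhibition of at least 40%; inactive = the rest.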
Assay: growth inhibitors of tim10-1 mutant yeast, primary screen, luminescence, uHTS (AID 463190);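 note: mutant grown at 25 °C; 0% = DMSO wells with yeast and 100% = wells holding no yeast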
Conditions: S. cerevisiae tim10-1 ts strain growth, BacTiter-Glo, 24 h; at 20 µM; active compounds read high
`Cc1ccc(NC(=O)CCC(=O)N2CCC(c3ccccc3)=N2)cc1S(=O)(=O)N1CCCCC1` gave an inhibition of -15.3%. In the case of `CCN1/C(=C\c2ccc3ccccc3[n+]2CC)Sc2cc(C)ccc21`, the inhibition was 65.2% (active). In the case of `Cc1cc(OCC(=O)N2CCN(c3ncccn3)CC2)ccc1Cl`, the inhibition was 16%. In the case of `COc1ccc2[nH]c3c(c2c1)CCN1C(=O)C(CC(=O)NCc2cccc(C(F)(F)F)c2)C[C@H](C(=O)N2CCOCC2)[C@@]31C` (stereo partly specified), the inhibition was 11%. Compound `O=C(Nc1cccc(F)c1)c1coc(=O)c(Br)c1` has an inhibition of 18.9%. With `CCOC(=O)c1c(N)nn(C(=O)c2ccccc2)c1-c1ccccc1` the inhibition was 41.5% (active). Compound `Cc1ccc(C)c(N2CCN(C(=O)CCc3nc4ccccc4[nH]3)CC2)c1` has an inhibition of 22.3%. With `CC(=O)c1ccccc1OCc1ccc(C(=O)c2ccccc2)cc1` the inhibition was 9.55%. Work on `COc1ccc(-n2c(SCC(=O)NCc3ccco3)nnc2-c2c[nH]c3ccccc23)cc1` yielded an inhibition of 7.58%. With `CC(C)CCNC(=O)c1ccc2c(Cl)c3c(nc2c1)CCC3` the inhibition was 41% (active). In the case of `CCn1nc(C)c(NC(=O)/C=C/c2ccc(OC)c(COc3ccc(Br)cc3)c2)c1C`, the inhibition was 52.1% (active). `CCOC(=O)C1=C(CSc2nccn2C)NC(=O)NC1c1ccc(OC)cc1` (stereo unspecified) showed an inhibition of 15.6%. In the case of `CCOC(=O)CSc1nc2c(c(=O)n(Cc3ccccc3Cl)c(=O)n2C)n1C`, the inhibition was 47.6% (active). Work on `Cc1cc(NCc2ccco2)n2c(nc3ccccc32)c1C#N` yielded an inhibition of 7.48%. Compound `CCc1nc2nc(C)c(NS(=O)(=O)c3ccc4c(c3)CCCC4)c(=O)n2[nH]1` has an inhibition of -10.4%. In the case of `COc1ccc(C(=O)Nc2ccccc2C(=O)N/N=C/c2ccccc2OC)cc1`, the inhibition was 66.7% (active). For `O=C(NCc1ccco1)c1nc2ncccn2n1`, the inhibition was 1.9%. In the case of `CN(CC(=O)Nc1c(Cl)cccc1Cl)C(=O)c1ccncc1`, the inhibition was 1.02%. In the case of `Cc1sc2c(c1C)c(=O)n(-c1ccccc1)c1nncn21`, the inhibition was 20.4%. In the case of `O=C(Nc1nnc(-c2ccccc2)o1)c1cc(-c2cccs2)nc2ccccc12`, the inhibition was 48.6% (active). `COc1ccc(/C=C/C(=O)Nc2c(C)nn(C)c2C)cc1COc1ccc(Br)cc1` gave an inhibition of 29.4%. Compound `O=C(Nc1ccccc1)c1ccc2c(c1)OCCCO2` has an inhibition of 5.55%. `O=C(NOCc1ccccc1)c1cccc([N+](=O)[O-])c1` gave an inhibition of 21.3%. `CC/C(=N\O)C(C)(C)/[N+]([O-])=C/c1ccc(Br)cc1` showed an inhibition of 5.1%. Work on `S=C(Nc1cccc(Cl)c1)Nc1ccc2c(c1)OCCO2` yielded an inhibition of 32.9%. Work on `CCN(CC)C(=O)CSc1nnc(C2CCCCC2)o1` yielded an inhibition of 2.18%. Work on `CC(=O)Nc1ccc(S(=O)(=O)Nc2ccc(N3CCCCC3)cc2)cc1` yielded an inhibition of 3.03%. `COC(=O)c1c(-c2ccsc2)oc2ccc(-c3cc(OC)c(OC)c(OC)c3)cc12` showed an inhibition of 28.1%. `O=C(CSc1nnc(-c2cccs2)n1Cc1ccco1)c1ccc2c(c1)OCO2` gave an inhibition of -3.98%. With `O=C(CN1CCN(C(=S)NC2CCCC2)CC1)Nc1ccc(Oc2ccccc2)cc1` the inhibition was 12.6%. With `O=C(O/N=C(/c1ccccc1)c1ccncc1)c1ccccc1[N+](=O)[O-]` the inhibition was 41.3% (active). For `CCOC(=O)c1c(C)oc2cc(Br)c(OCC(N)=O)cc12`, the inhibition was 1.54%. In the case of `Cc1ccc2[nH]c(C)c(CCNC(=O)NC3CCCCC3)c2c1`, the inhibition was 11.4%. For `C#CCN1C(=O)C(O)(CC(=O)c2cc(OC)ccc2OC)c2ccccc21` (stereo unspecified), the inhibition was 41.9% (active). With `Cc1nonc1OCCn1nnnc1N` the inhibition was 4.98%. In the case of `COCCn1cnc2c1c(=O)n(CC(=O)NN)c(=O)n2Cc1ccccc1`, the inhibition was 10.9%. With `C=CS(=O)c1sc(Cl)c(N2CCOCC2)c1[N+](=O)[O-]` (stereo unspecified) the inhibition was 79.3% (active). In the case of `Cc1cc(/C=N/NC(=O)CC2(C)OCCO2)c(C)n1-c1ccc(Cl)c(Cl)c1`, the inhibition was 1.86%. `COC(=O)c1cccc(N(C(=O)c2ccco2)C(C(=O)NC2CCCC2)c2ccco2)c1` (stereo unspecified) gave an inhibition of 3.43%. `FC(F)(F)c1cccc(-c2cc3ccccc3nc2N2CCCC2)c1` showed an inhibition of -16.8%. `O=C(CSC(=S)N1CCCCC1)c1c(F)cccc1F` showed an inhibition of 9.67%. Compound `O=C(NCc1ccccc1Cl)C1CCC(CNc2c(N3CCCCC3)c(=O)c2=O)CC1` (stereo unspecified) has an inhibition of -8.66%. Compound `Cc1cc(C)c(NC(=O)c2oc3ccccc3c2COc2ccccc2)c(C)c1` has an inhibition of 17%. For `Cc1ccc(NC(=O)CN2CCC3(O)CCCCC3C2c2ccc3c(c2)OCO3)c(C)c1` (stereo unspecified), the inhibition was 45.2% (active). `O=C(CC1CCCCC1)NCc1ccccc1` showed an inhibition of 11.1%. With `O=C(c1cc(=O)c2ccccc2o1)N1CCN(c2ccccc2)CC1` the inhibition was 5.8%. Compound `Cc1ccccc1C1=N/C(=C/c2cccnc2)C(=O)O1` has an inhibition of 31.3%. `COCCCN(C(=S)Nc1c(C)cc(C)cc1C)C(C)c1ccncc1` (stereo unspecified) showed an inhibition of 21.3%. Compound `O=C(NC(Cc1ccc(O)cc1)C(=O)O)/C(=C/c1ccccc1)NC(=O)c1ccccc1` (stereo unspecified) has an inhibition of -12.7%. With `CC(OC(=O)c1ccc(S(=O)(=O)N2CCOCC2)cc1)c1ccccc1` (stereo unspecified) the inhibition was 23.8%. For `Nc1ccc(-c2nnc(-c3ccccc3)o2)cc1`, the inhibition was -11.5%. Compound `Cc1n[nH]c(=O)c2c(NC(=O)COC(=O)c3ncc(Cl)c(Cl)c3Cl)oc(C)c12` has an inhibition of 10.5%. Compound `O=[N+]([O-])c1ccc(S(=O)(=O)Nc2cccc(-c3ccc(N4CCCC4)nn3)c2)cc1` has an inhibition of 11.6%. In the case of `COc1ccc2c(c1)c(C(=O)N/N=C/c1cccs1)c(C)n2C`, the inhibition was 44.8% (active). With `CC(OC(=O)c1ccccc1OCc1ccc(Cl)cc1)C(N)=O` (stereo unspecified) the inhibition was -12.2%. With `COc1ccc(NC(=O)C2C3CCC(O3)C2C(=O)O)cc1OC` (stereo unspecified) the inhibition was -1.54%. `CCC(C)NCCOCCOc1ccc(Br)cc1C` (stereo unspecified) showed an inhibition of -4.38%. `O=C1CC2(CC(c3ccc(Cl)cc3)=NO2)C(=O)N1c1ccccc1` (stereo unspecified) showed an inhibition of -3.93%. Compound `Cn1c(=O)[nH]c(=O)c2c1nc(N1CCN(C(c3ccccc3)c3ccccc3)CC1)n2CCO` has an inhibition of 10.4%. With `O=C(CSc1ncn[nH]1)N/N=C/c1ccc(F)cc1` the inhibition was -11.2%. Work on `CCc1ccc(C2C(C#N)=C(N)N(N(C)C)C3=C2C(=O)CCC3)s1` (stereo unspecified) yielded an inhibition of 16.4%.
